Values joined by “and” are separate entries in the source; they are usually repeats but may differ in a detail not shown here. Equal entries are not always repeated. Among all 2,100 compounds or so, about 590 (28%) were called active. About 42% were inconclusive and are not listed. This is one part of the list. Unmarked numbers belong to inactive results. The call rests on the fitted dose curve; in most records, active means well fitted inhibition curve with a large enough effect; inconclusive means small, poorly fitted or top-dose-only effect; inactive means flat fitted curve, though single readings scatter.
target: DNA dC->dU-editing enzyme APOBEC-3F (Homo sapiens) (UniProt Q8IUX4); experiment: qHTS for inhibitors of Vif-A3F interactions: Cherry picks; details: HeLa A3F-eYFP + Vif (tagged APOBEC3F with the HIV-1 protein that degrades it), eYFP fluorescence, 24 h; further: nearly all actives have a fitted effect of over 70% in size;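 on max response: % of control where 0% means no effect; active compounds raise eYFP fluorescence by blocking Vif-driven A3F loss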
Sequence (Q8IUX4 whole entry, looked up): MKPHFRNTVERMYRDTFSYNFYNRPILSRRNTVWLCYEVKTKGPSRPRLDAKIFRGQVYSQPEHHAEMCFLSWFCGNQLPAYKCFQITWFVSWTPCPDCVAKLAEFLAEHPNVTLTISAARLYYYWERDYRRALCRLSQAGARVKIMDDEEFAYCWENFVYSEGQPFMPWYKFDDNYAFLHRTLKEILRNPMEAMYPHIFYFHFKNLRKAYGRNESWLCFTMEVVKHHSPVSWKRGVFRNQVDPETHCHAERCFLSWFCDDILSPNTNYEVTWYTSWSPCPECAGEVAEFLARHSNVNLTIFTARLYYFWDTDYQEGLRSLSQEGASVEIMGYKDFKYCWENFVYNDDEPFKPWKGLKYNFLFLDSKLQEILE
Method in brief: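 Read-out: yellow fluorescence (ex 488 nm, em 500-530 nm) by laser-scanning cytometer after 24 h compound exposure, several concentrations, at 37 deg C. Cells: HeLa line stably co-expressing Vif and C-terminally eYFP-tagged A3F; MG132 served as positive control.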
Potency means the concentration at half of the fitted maximal effect.

Row | Structure (SMILES) | max response [%] | Potency
1 | COc1cnc(-c2ccccn2)nc1Oc1ccc(F)cc1F | 2.31 | 
2 | O=C(Nc1ccc(Cl)cc1)Nc1ccon1 | -9.41 | 
3 | CN(C)c1ccc(/C=C/c2ccnc3ccc(I)cc23)cc1 |  | 8.2 µM (active)
4 | Cc1ccc(-c2nc(SCCOc3ccccc3C)n3[nH]c(=O)cc3n2)cc1 | 1.28 | 
5 | CC(=O)N/N=C/c1cc(C(C)(C)C)cc(/C=N/NC(C)=O)c1O |  | 23.1 µM (active)
6 | Cc1cc(C)c2cc3c(N)c(C(=O)Nc4c(C)[nH]c(=O)[nH]c4=O)sc3nc2c1 |  | 13 µM (active)
7 | CCCOc1ccc2cc(C(=O)NCc3ccccc3)c(=O)oc2c1 | -1.07 | 
8 | CC(=O)/C(N=Nc1cc(C)ccc1O)=C(\C)O |  | 20.6 µM (active)
9 | c1ccc2[nH]c(NN=C3CCCCCC3)nc2c1 | 2.02 | 
10 | COc1ccc(NC(=O)CSc2ccc3c4c(cccc24)C(=O)c2ccccc2-3)cc1 |  | 8.2 µM (active)
11 | C/C(=N\NC(N)=S)C12CC3CC(CC(C3)C1)C2 | 3.49 | 
12 | CCCN1C(=O)S/C(=C\c2ccc(N3CCOCC3)o2)C1=O |  | 2.8 µM (active)
13 | Cc1c(N=C2N=C(NC(=O)c3cccs3)c3ccccc32)c(=O)n(-c2ccccc2)n1C |  | 15.8 µM (active)
14 | O=C(CSc1nc(-c2ccco2)cc(C(F)(F)F)n1)Nc1cccnc1 | -24.4 | 
15 | COCCN(CCOC)Cc1c(O)ccc2c1O/C(=C\c1ccc(C)o1)C2=O | -17.2 | 
16 | CCCCN1C(=O)/C(=C/C=C2\Oc3ccccc3N2CC)SC1=S | -1.16 | 
17 | Cc1ccc2nc(/C(C#N)=C/c3ccc(-c4cccc([N+](=O)[O-])c4)o3)[nH]c2c1 | -29.2 | 
18 | COc1ccc(-n2c(O)c(/C=N/NS(=O)(=O)c3cccc([N+](=O)[O-])c3)c3ccccc3c2=O)cc1OC |  | 17.7 µM (active)
19 | COc1ccc2c(c1)N(C)/C(=C/c1cccc[n+]1C)S2 |  | 7.04 µM (active)
20 | Cc1ccc(SC2=C(Sc3ccc(C)cc3)C(=O)c3ccccc3C2=O)cc1 |  | 20.6 µM (active)
21 | N#C/C(=C\c1ccc(-c2ccc(C(=O)O)cc2)o1)c1nc2ccccc2[nH]1 | 0.542 | 
22 | N#CC1=C(N)Oc2ccc3ccc(O)cc3c2C1c1ccsc1 (stereo not given) | -15.9 | 
23 | CCOC(=O)c1c(NC(=O)CSc2nc3ccc(OC)cc3[nH]2)sc2c1CC(C)(C)NC2(C)C | -17.3 | 

Row | Structure (SMILES) | max response [%] | Potency
24 | CSc1nsc(/C=C/Nc2ccc(F)cc2)c1C#N | -9.4 | 
25 | CNC(=S)N/N=C/c1ccc(N2CCOCC2)s1 | -10.3 | 
26 | Cc1ccc(Cn2c(SCc3ccc(C(=O)NC4CCCC4)cc3)nc3ccncc32)cc1 | -0.957 | 
27 | O=C1c2ccccc2C(=O)c2cc(N3CCCCC3)ccc21 |  | 8.86 µM (active)
28 | CSc1nc(N)c(C#N)c(-c2ccccc2Cl)c1C#N | -19.1 | 
29 | C=C1C(=O)O[C@H]2C1CC[C@@](C)(O)C13C=CC(C)(C21)C1(C3)C(=O)O[C@@H]2C3C(C)=CCC3[C@](C)(O)C[C@H](OC(C)=O)C21 (stereo not given in full) | -25.3 | 
30 | Cc1cccc2cc3c(N)c(C(=O)N4CCCc5ccccc54)sc3nc12 |  | 9.2 µM (active)
31 | O=C(N/N=C/c1ccc([N+](=O)[O-])o1)c1cc2c(ccc3ccccc32)o1 |  | 9.2 µM (active)
32 | Cc1nn(-c2ccc(F)cc2)c(Cl)c1/C=C1\C(=O)Nc2ccccc21 | -19.4 | 
33 | Cc1sc2nc(CSCC(=O)Nc3ccccc3C#N)[nH]c(=O)c2c1C | -12.7 | 
34 | O=S(=O)([N-]c1nc2ccccc2nc1-[n+]1ccc(-c2ccncc2)cc1)c1ccccc1 | -0.136 | 
35 | COc1ccc(CN(C(C)=O)c2cccc(C)c2C)cc1 | -29.4 | 
36 | Cn1cccc1/C=C1\SC(=Nc2ccc(O)cc2)NC1=O |  | 12.5 µM (active)
37 | CC(=O)c1cccc(-c2ccnc3c2CC(C(=O)Nc2cccc(NS(C)(=O)=O)c2)O3)c1 (stereo not given) | -25.6 | 
38 | CCOc1ccc(-c2cc(C(=O)N/N=C(\C)c3cccnc3)c3ccccc3n2)cc1 | -8.69 | 
39 | O=c1[nH]c2cc(Br)cnc2nc1/C=C(\O)c1ccc(F)cc1 |  | 13 µM (active)
40 | Cc1ccc2c(Cl)c(C)c(N3CCCC3)nc2n1 | 1.73 | 
41 | CC(C)NC(=S)N/N=C/c1sc(N2CCCCC2)nc1-c1cccs1 |  | 16.4 µM (active)
42 | COc1cccc(-c2ccc3c(N)c(C(=O)c4ccc(Cl)cc4)sc3n2)c1 |  | 18.4 µM (active)
43 | Cc1ccc(S(=O)c2ccc([N+](=O)[O-])c3nonc23)cc1 (stereo not given) |  | 18.4 µM (active)
44 | Cn1c2ccccc2c2ccc3c(c21)C(=O)C=CC3=O | 5.63 | 
45 | NC(=S)N/N=C/c1cccc(O)c1O | -21 | 
46 | C1=Cc2ccccc2/C1=C\c1cc2c3c(c1)CCCN3CCC2 |  | 18.4 µM (active)

Row | Structure (SMILES) | max response [%] | Potency
47 | Cc1ccc2nccc(/C=C/c3ccc(N(C)C)cc3)c2c1 |  | 5.8 µM (active)
48 | Cc1cc(/C=C2\SC(=S)N(Cc3ccco3)C2=O)c(C)n1-c1ccccc1 |  | 18.4 µM (active)
49 | COc1ccc(C(=O)c2sc3nc(C)cc(-c4cccs4)c3c2N)cc1 |  | 18.4 µM (active)
50 | COc1cc(/C=C/C(=O)c2ccc3c(c2)OCCO3)cc(Br)c1OCC(=O)N(C)C |  | 15.8 µM (active)
51 | Cc1ccc2nc(/C(C#N)=C/c3ccc(-c4ccccc4C(=O)O)o3)[nH]c2c1 | -7.06 | 
52 | O=C(c1ccccc1)C1C(=O)c2ccccc2C1=O | 2.89 | 
53 | CCN(CC)c1ccc2cc(-c3nnc(-c4ccccc4)o3)c(=O)oc2c1 |  | 0.0994 µM (active)
54 | COc1cc(C(=O)N/N=C/C2CC=CCC2)cc(OC)c1OC (stereo not given) | -15.3 | 
55 | Cc1ccc(C(=O)Nc2sc(Cc3ccc4c(c3)OCO4)c(C)c2C(N)=O)cc1 |  | 6.51 µM (active)
56 | N#Cc1cccc(NC(=O)CSc2ccc3c4c(cccc24)C(=O)c2ccccc2-3)c1 |  | 2.31 µM (active)
57 | CCOC(=O)C1C(=O)C=C(/C=C/c2ccc(N(C)C)cc2)CC1c1ccccc1 (stereo not given) |  | 10.3 µM (active)
58 | CN1C(=S)N(c2cccnc2)C(=O)/C1=C\c1ccc(N(C)C)cc1 |  | 15.8 µM (active)
59 | CN1/C(=C/C=C(C#N)C#N)C(C)(C)c2ccccc21 |  | 18.4 µM (active)
60 | Cc1c(C(=O)Nc2cnccn2)oc2ccccc12 | -18.9 | 
61 | C(=C\c1c[nH]c2ccccc12)/c1ccc2ccccc2n1 |  | 23.1 µM (active)
62 | Cn1cc(/C=C2\SC(=O)N(c3ccccc3)C2=O)c2ccccc21 | -28.8 | 
63 | COc1cc(C(=O)Nc2nnc(Cc3ccccc3)s2)cc(OC)c1OC | -23.2 | 
64 | COc1ccc2oc(=Nc3ccccc3)c(-c3nc4ccccc4[nH]3)cc2c1 | -13 | 
65 | Cc1cc(N2CCN(c3ccc([N+](=O)[O-])c4cccnc34)CC2)c2ccccc2n1 |  | 10.3 µM (active)
66 | Cc1ccc2c(c1)sc(-c1ccc(N(C)C)cc1)[n+]2C |  | 18.4 µM (active)
67 | CCOC(=O)N1CCC(Nc2nc3ccccc3n3nnnc23)CC1 | -9.96 | 
68 | O=S(=O)(N=C1C=CC(=NS(=O)(=O)c2ccccc2)c2ccccc21)c1ccccc1 | -24.1 | 
69 | O=C(Nc1cc(F)cc(F)c1)c1ccc(NCCc2ccccc2)c([N+](=O)[O-])c1 |  | 20.6 µM (active)

Row | Structure (SMILES) | max response [%] | Potency
70 | O=C1c2cccc3c(N4CCCCC4)ccc(c23)C(=O)N1c1ccc(O)cc1 | -17.3 | 
71 | Nc1nc2n[nH]nc2c(=O)[nH]1 |  | 6.51 µM (active) and 3.53 µM (active)
72 | CCSc1nnc(-c2sc3nnc(-c4ccccc4)c(-c4ccccc4)c3c2N)o1 |  | 16.4 µM (active)
73 | O=C(NCc1cccc(F)c1)c1cccc2c1C(=O)c1ccc(N3CCCC3)cc1S2(=O)=O |  | 14 µM (active)
74 | COc1ccccc1OCC(=O)NNC(=O)Nc1ccc(Cl)cc1 |  | 14 µM (active)
75 | CCOc1cc(Br)cc(/C=C2\SC(=Nc3ccccc3)NC2=O)c1O | -27.7 | 
76 | CN(C)c1ccc(/C=C/c2ccnc3c(Cl)ccc(Cl)c23)cc1 |  | 6.51 µM (active)
77 | CCc1ccc2c(c1)NC(=O)C2(C)Cc1ccccc1Cl (stereo not given) | -19.4 | 
78 | CCN(CC)c1ccc(C=NNc2ccc([N+](=O)[O-])cn2)cc1 | -25.4 | 
79 | O=[N+]([O-])c1ccccc1C1Nc2cccc3cccc(c23)N1 | 1.22 | 
80 | COc1ccc2oc(=N)c(C(=O)Nc3ccc(F)cc3)cc2c1 | -21 | 
81 | Cc1cc(N/N=C/c2ccc([N+](=O)[O-])o2)nc2ccccc12 |  | 16.4 µM (active)
82 | COc1ccc(C(=O)c2cc([N+](=O)[O-])ccc2N2CCCC2)cc1 | -19.8 | 
83 | CCOC1=C/C(=C/c2c(N)n3nc(-c4ccccc4)sc3nc2=O)C=CC1=O | 3.18 | 
84 | COc1cc(/C=N/Nc2ccc(Cl)nn2)cc(OC)c1O | 2.03 | 
85 | Cn1cccc1/C=C1\CC(C(C)(C)C)C/C(=C\c2cccn2C)C1=O (stereo not given) |  | 4.11 µM (active)
86 | CCC(=C/c1sc2ccc3ccccc3c2[n+]1C)/C=C1\Sc2ccc3ccccc3c2N1C | -0.328 | 
87 | O=C(NCCc1ccccc1Cl)c1ccc(Cn2c(=O)c3cccn3c3cccnc32)cc1 |  | 20.6 µM (active)
88 | CCN(CC)c1nc2ccccc2nc1C(C#N)C(=O)NCCc1ccccc1 (stereo not given) |  | 3.66 µM (active)
89 | Cc1ccc2nc(-c3ccccn3)c(NC3CCCC3)n2c1 | -1.86 | 
90 | Cc1[nH]c2ccccc2c1/C=C/C(=O)c1ccccc1 |  | 20.6 µM (active)
